The source made the active and inactive calls.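 The calls were made as follows: active = compounds killing one labelled cell type while sparing the other, by normalised counts and ratio limits, not self-fluorescent; inactive = the rest.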
Experiment: EMT-state selective cytotoxicity in co-culture – imaging, PC-3E GFP, TEM4-18 mCherry, primary screen (AID 1345086);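 also: cells exposed to compound for 72 h before imaging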;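 as to red/green cell ratio (normalised): normalised mesenchymal count divided by normalised epithelial count so high means epithelial killing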
Conditions: PC-3E GFP / TEM4-18 mCherry co-culture, imaging cell counts, at 1 µM; for red/green cell ratio (normalised): actives lie on both sides, counts scaled to control wells, 1 = unselective
[1] = measured here: epithelial PC-3E GFP cell survival
[2] = measured here: mesenchymal TEM4-18 mCherry cell survival

SMILES | red/green cell ratio (normalised) | normalised cell number [1] | normalised cell number [2]
CC1CC2OC2/C=C/C(O)CC(=O)O1 (stereo unspecified) | 0.97 (inactive) | 1.06 | 1.02
C[C@H]1C[C@H]2C(=O)O[C@H]([C@@H](C)CCCC[C@@H](C)O)C[C@@H](O)[C@H](C)C(=O)NC(Cc3ccccc3)C(=O)N2C1 (stereo partly specified) | 0.93 (inactive) | 1.14 | 1.05
C/C1=C\[C@H](C)C[C@H](C)[C@@H](C)OC(=O)[C@H](Cc2ccccc2)NC(=O)[C@@H](C)C(=O)C(C)C1O (stereo partly specified) | 0.99 (inactive) | 1.08 | 1.06
NCc1ccccc1CC(=O)NC1C(=O)N2C(C(=O)O)=C(CSc3nnnn3CC(=O)O)CSC12 (stereo unspecified) | 0.82 (inactive) | 1.19 | 0.98
O=C1NCC[C@H]1Oc1ccc(Oc2cnc3ccc(Cl)cc3n2)cc1 | 0.76 (inactive) | 1.18 | 0.9
O=C(C/C=C/c1ccc(O)c(O)c1)O[C@H](Cc1ccc(O)c(O)c1)C(=O)O | 1.06 (inactive) | 1 | 1.06
Nc1nc(Cl)nc2c1ncn2C1O[C@H](CO)[C@@H](O)[C@@H]1F (stereo partly specified) | 1.78 (inactive) | 0.22 | 0.39
O=C(NCC1O[C@@H](OC2C(NC(=O)OCc3ccccc3)C[C@@H](NC(=O)OCc3ccccc3)[C@H](OC3OC(COS(=O)(=O)O)[C@@H](OS(=O)(=O)O)[C@H](NC(=O)OCc4ccccc4)[C@H]3OS(=O)(=O)O)[C@H]2OS(=O)(=O)O)[C@H](OS(=O)(=O)O)[C@@H](OS(=O)(=O)O)C1OS(=O)(=O)O)OCc1ccccc1 (stereo partly specified) | 1.03 (inactive) | 0.88 | 0.91
CC[C@@H](C)CC(=O)N1C(=S)O[C@@H]2Cc3ccccc3[C@@H]21 | 0.94 (inactive) | 1.12 | 1.05
CC(=O)OCC1O[C@H](Sc2ccc(C)cc2)[C@@H]2[C@@H](OC(=O)N2C(C)=O)C1OC(C)=O (stereo partly specified) | 0.77 (inactive) | 1.36 | 1.05
Cc1ccc(S(=O)(=O)O[C@@H]2CCOC2=O)cc1 | 0.71 (inactive) | 1.41 | 1.01
COc1cc(C)c(Oc2cc(C)cc(O)c2O)c(O)c1 | 0.97 (inactive) | 1.18 | 1.15
Oc1ccc2c(c1)OCC1(O)Cc3cc(O)c(O)cc3C21 (stereo unspecified) | 1.17 (inactive) | 1.12 | 1.31
COc1cc(/C=C/C(=O)O)cc(OC)c1O | 1.1 (inactive) | 1.09 | 1.2
C#C[C@]1(O)CCC2C3CCC4=CC(=O)CC[C@@H]4C3CCC21CC (stereo partly specified) | 1.14 (inactive) | 1.07 | 1.21
CC(C)(C)[Si](C)(C)OCC1O[C@H](Sc2ccccc2)[C@H]2NC(=O)O[C@H]2C1O (stereo partly specified) | 1.07 (inactive) | 0.97 | 1.05
COC(=O)CCC(=O)NC(=O)Cc1ccccc1 | 0.93 (inactive) | 1.16 | 1.08
COC(=O)C[C@@H]1C2(C)C(=O)C3CC4(OC3(O)C1(C)C)C1=CC(=O)O[C@@H](c3ccoc3)[C@]1(C)CCC42 (stereo partly specified) | 1.06 (inactive) | 0.91 | 0.96
CC[C@H](O)c1oc(=O)cc(OC)c1C | 0.96 (inactive) | 1.01 | 0.97
Cc1nc(COP(=O)(O)O)cc(CN(CCN(CC(=O)O)Cc2cc(COP(=O)(O)O)nc(C)c2[O-])CC(=O)O)c1[O-].[Mn+2] | 0.88 (inactive) | 1.27 | 1.12
O=C1Cc2cc(O)ccc2O1 | 1.26 (inactive) | 0.91 | 1.14
C=C1OC(=O)c2c(OC)cc(OC)c(C)c2C1C (stereo unspecified) | 1 (inactive) | 0.98 | 0.98
O=c1c(-c2ccc(O)cc2)coc2c(C3O[C@H](CO)[C@@H](O)[C@H](O)[C@H]3O)c(O)ccc12 (stereo partly specified) | 1 (inactive) | 1.12 | 1.13
CCO[C@H]1OC(C(=O)OC)C(OC(=O)CCC(=O)O)[C@H](OC(=O)c2ccccc2)[C@@H]1OC(=O)c1ccccc1 (stereo partly specified) | 0.91 (inactive) | 1.18 | 1.07
COc1cc(O)c2c(c1C)C(C(C)=O)COC2=O (stereo unspecified) | 0.88 (inactive) | 0.32 | 0.28
C[C@@H]1O[C@@H](O[C@H]2[C@@H](Oc3cc(O)c4c(c3)O[C@H](c3ccc(O)cc3)CC4=O)O[C@H](CO)[C@@H](O)[C@@H]2O)[C@H](O)[C@H](O)[C@H]1O | 1.11 (inactive) | 0.94 | 1.04
NCC1O[C@@H](OC2C(N)C[C@@H](N)C(O)[C@H]2OC2OC(CO)C(OC3OC(CN)[C@@H](O)C(O)[C@H]3N)C2O)C(N)[C@@H](O)C1O (stereo partly specified) | 1.11 (inactive) | 0.9 | 0.99

From PubChem BioAssay
